High-throughput results: PubChem BioAssay, National Center for Advancing Translational Sciences (NCATS)
MCF10A rereplic – inducers of DNA re-replication in MCF 10A breast cells; 350,000 tested, 2.9% active; MCF 10A DNA re-replication, Hoechst nuclear intensity, 48 h; Potency, µM (highest dose often 46.1 µM), without a hit: top-dose activity, positive = re-replication, most hits filed as activators; also: potency is read from the fitted curve at half-maximal effect; % of control where 0% means no effect; nearly all actives have a fitted effect of over 50% in size
Chronic BCR inh – blocks chronic active B-cell receptor signaling; ABC-DLBCL IkBa-CBG/CBR reporter, luminescence ratio, 4 h; 340,000 tested, 0.05% active; AID 493014; Potency, µM (top dose mostly 46.1 µM), without a hit: at the top dose activity change, negative = inhibition, usual class: inhibitors; active = well fitted inhibition curve with a large enough effect in the signal ratio, with a control signal flat, not every such curve was filed as active; inconclusive = small, poorly fitted or top-dose-only effect, or effect the other way, or a change in a side signal; the % refers to the signal ratio;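 also: potency is read from the fitted curve at half-maximal effect; plate controls were basal doxycycline-induced cells for no effect and cells given 10 µM MG132 for full effect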
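Compounds up to 46 uM were incubated four hours with TMD8 cells whose green CBG68 luciferase is fused to IkappaBalpha; red CBR luminescence normalised the signal, and concentration-effect curves were fitted to fusion, red and ratio data.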
RORg inh – inhibitors of mouse ROR gamma transcriptional activity | 310,000 tested, 5.4% active | Drosophila S2 Gal4-RORgamma UAS-luciferase reporter, 20 h | AID 2551 | Potency, µM (series often up to 53.6 µM), inactives show at the top dose activity change, negative = inhibition, usual class: inhibitors; also: potency is read from the fitted curve at half-maximal effect; % is scaled to controls: 0 for no effect and ±100 for the full control effect; nearly all actives have a fitted effect of over 60% in size
Target sequence (P51450 whole entry, looked up, the tested form may be a part): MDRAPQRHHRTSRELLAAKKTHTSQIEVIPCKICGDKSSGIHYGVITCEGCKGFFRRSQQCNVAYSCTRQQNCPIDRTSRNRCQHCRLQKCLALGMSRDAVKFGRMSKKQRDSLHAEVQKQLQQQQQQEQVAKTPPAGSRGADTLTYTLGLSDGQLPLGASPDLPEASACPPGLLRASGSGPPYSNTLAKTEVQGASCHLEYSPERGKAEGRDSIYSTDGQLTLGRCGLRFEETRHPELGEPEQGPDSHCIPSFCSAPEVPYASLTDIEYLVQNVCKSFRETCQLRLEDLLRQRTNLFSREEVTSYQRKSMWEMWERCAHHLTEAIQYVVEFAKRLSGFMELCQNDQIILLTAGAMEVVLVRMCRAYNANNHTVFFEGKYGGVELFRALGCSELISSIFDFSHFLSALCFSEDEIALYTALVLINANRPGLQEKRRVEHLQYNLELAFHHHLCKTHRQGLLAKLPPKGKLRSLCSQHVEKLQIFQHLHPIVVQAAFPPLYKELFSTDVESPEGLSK
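A Gal4/UAS one-hybrid system in insect cells: metallothionein-promoter Gal4–ROR gamma fusion plus Photinus luciferase reporter. Copper sulfate 700 uM final, 20 hr ambient incubation, luminescent detection after 10 min with reagent.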
VP16 counter – counter-screen for ROR gamma inhibitors: Gal4-VP16 reporter; 310,000 tested, 3.5% active; Drosophila S2 Gal4-VP16 UAS-luciferase, luminescence, 20 h; Potency, µM (titrated, usually from 53.6 µM), for inactives: at the top dose activity, negative = inhibition, usual class: inhibitors;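 also: Gal4-VP16 expression switched on by copper sulfate through the metallothionein promoter; potency is read from the fitted curve at half-maximal effect; % is scaled to controls: 0 for no effect and ±100 for the full control effect; nearly all actives have a fitted effect of over 50% in size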
Giardia killer – Giardia lamblia killing | 340,000 tested, 0.15% active | Giardia lamblia trophozoite viability | activity change, % at 7.66 µM, hits read low; in the data active = activity change below about -80%; inconclusive = between about -30% and that limit;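 also: parasites exposed to compound for two days anaerobically before the ATP read; % is scaled to controls: 0 for no effect and ±100 for the full control effect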
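Trophozoites 100 cells/well + cpd; 48 hrs, 37 deg C, anaerobic. ATPLite 1-Step added, 15-30 min RT, luminescence read (ATP-based viability).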
SW480 rerep – inducers of DNA re-replication in SW480 colon cancer cells | AID 624297 | SW480 DNA re-replication, Hoechst DNA content imaging, 48 h | 340,000 tested, 1.8% active | Potency, µM (titrated, usually from 46.1 µM), without a hit: at the top dose re-replication activation, most hits filed as activators; also: potency is read from the fitted curve at half-maximal effect; % of control where 0% means no effect; nearly all actives have a fitted effect of over 55% in size
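Quantitative HTS format with DMSO vehicle controls; 48 hr drug incubation at 37 C, then 40 min Hoechst staining and scanning imager measurement at 405 nm excitation.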
Starred values were filed as active, the others as inactive; ? = inconclusive; · = not tested or not shown; ! = a repeat was not active; [ ] = remark or other dose. Hits are enriched below; roughly 8.3% of the tested compounds scored in any of these assays. Unless noted, calls follow the shape of the dose curve; as a rule, active = well fitted curve in the direction sought with a large enough effect; inconclusive = small, poorly fitted or top-dose-only effect, or another doubt; inactive = no such curve, though single readings can be large; an effect the other way counts as inactive or inconclusive.

SMILES	MCF10A rereplic	Chronic BCR inh	RORg inh	VP16 counter	Giardia killer	SW480 rerep
CCOC(=O)c1ccc(-c2ccc(C3Nc4ccccc4C(=O)N3O)o2)cc1 (centres undefined)	?	0%	11µM*	?	-5	19%
C/C(=N\NC(=O)c1ccccc1)c1ccccc1Br	-13%	?	3.5µM*	6.3µM*	-2	-12%
CCOc1ccc(OCc2ccc(C(=O)N3N=C(C(F)F)CC3(O)C(F)F)o2)cc1 (centres undefined)	1%	?	5%	8%	25	4%
CCOC(=O)c1cc(-c2ccc(F)cc2)n(CC(=O)NCc2ccc(OC)cc2)c1C	·	9%	·	·	·	·
COc1ccc(OC)c(/C=N\NC(=O)c2ccc(-c3ccccc3)cc2)c1	?	2%	-33%	-13%	-2	1%
N#Cc1c(-c2ccco2)c2c([nH]c1=S)CCCC2	-3%	17%	9%	-1%	4	2%
CCn1c2ccccc2c2cc(CN3CCN(C(=O)c4ccco4)CC3)ccc21	?	0%	?	?	-15	0%
COc1cc(C(N)=O)cc(Br)c1OCc1ccccc1	22%	5%	23%	-12%	6	-7%
C=CCn1c(C)cc(C(=O)Cn2ncc(Cl)c(Cl)c2=O)c1C	5.8µM*	?	?	?	-23	2.9µM*
Cc1cccc(OCC(=O)Nc2cc(NC(=O)COc3cccc(C)c3C)cc(C(=O)O)c2)c1C	-6%	?	·	·	1	-12%
Cc1onc(-c2ccccc2)c1C(=O)NNC(=S)NC(=O)c1ccc2c(c1)OCO2	1%	?	2.5µM*	-15%	-8	6%
Oc1ccc(N=Nc2ccc3c(c2)OCCO3)c2cccnc12	26%	-13%	0%	-22%	-16	0%
C=CCCCCCCC=C	·	·	4%	-5%	·	·
O=C(NCc1cccs1)C1CCCN(c2ncccn2)C1 (centres undefined)	0%	6%	13%[0.365 µM]	·	6	1%
O=C(Nc1cccc(C(F)(F)F)c1)c1cccnc1N1CCOCC1	1%	-4%	9%	-15%	-4	0.73µM*
C#C[C@]1(O)CC[C@H]2[C@@H]3CCc4cc(OC5CCCC5)ccc4[C@H]3CC[C@@]21C	13µM*!	-5%	-10%[10 µM]	-12%	-16	?
CN(NC(=O)c1cccc(Cl)c1)c1nc(-c2ccccc2)nnc1C(F)(F)F	?	-6%	13%	-5%	9	?
CNC(=O)c1[nH]cnc1C(=O)Nc1ccc(F)cc1	10%	?	13µM*	?	11	-10%
CCn1cc(C(=O)O)c(=O)c2cc(F)c(N3CCN(C(=S)NC(=O)c4ccc(Br)cc4)CC3)cc21	?	7%	0.63µM*	-3%	1	?
CC(=O)NCCC(=O)Nc1ccc(C(N)=O)cc1	3%	0%	14%	3%	-7	-2%
O=C(Nc1cc([N+](=O)[O-])ccc1O)c1cccc(NC(=O)c2ccco2)c1	22%	?	29%	-5%	10	-1%
O=C(Cc1ccccc1)Nc1cccc(N2C(=O)C=CC2=O)c1	12µM*	?	3.5µM*	5µM*	14	9.2µM*
N#C/C(=C\c1c[nH]c2ccccc12)C(=O)Nc1ncc(Cc2ccc(Cl)cc2Cl)s1	3.3µM*	4%	1.4µM*	2.2µM*	1	?
O=C(NCCc1nc2ccccc2n1CCOc1ccc2ccccc2c1)C1CCCCC1	·	·	·	·	1	·
COc1ccc(Br)cc1CN1CCCCCCC1	-7%	6%	-23%	-6%	-12	-3%
SMILES	MCF10A rereplic	Chronic BCR inh	RORg inh	VP16 counter	Giardia killer	SW480 rerep
Cc1ccc2c(Cl)cc(Cl)c(OCC(=O)N3CCCC3)c2n1	0%	?	14µM*	?	6	-6%
CC1(C)Cc2c(c(-c3ccco3)nc3sc4c(NCC5CCCO5)ncnc4c23)CO1 (centres undefined)	23µM*	11%	-9%	-19%	57	?
Cn1ccc2cc(-c3csc(N4CCC(C(N)=O)CC4)n3)ccc21	4%	?	·	·	1	5%
CN1/C(=C\C(=O)CSc2cccc[n+]2[O-])C(C)(C)c2ccccc21	16%	?	7.1µM*	?	3	-4%
CCn1c(=O)c([N+](=O)[O-])c(NCCCn2ccnc2)c2ccccc21	-1%	5%	-15%	2%	-2	-15%
COc1ccc(N2C(=O)c3ccccc3NC2c2ccc(OC)c(COc3ccc(NC(C)=O)cc3)c2)cc1 (centres undefined)	·	·	·	·	-13	·
CC(C)=CCSc1nnc([C@@H](NC(=O)OC(C)(C)C)C(C)C)o1	-1%	0%	-19%	20%	8	17%
CCOC(=O)Cc1ccc(NS(=O)(=O)c2ccc(SC)cc2)cc1	2%	-8%	26%	-9%	-9	-4%
CC1=Cc2ccccc2C(C#N)N1C(=O)c1ccccc1 (centres undefined)	?	?	?	13µM*	-17	?
Cc1c(Cl)cccc1NC(=O)c1oc2ccc(S(=O)(=O)N3CCC4(CC3)OCCO4)cc2c1C	·	-17%	·	·	·	·
COc1ncnc2c1NC1=C(S2)C(=NCCC(=O)O)CC(C)(C)C1	3%	12%	?	18µM*	-9	-1%
COc1ccc(CC(C#N)(CO)c2nc3ccccc3[nH]2)cc1 (centres undefined)	2%	?	17%	-5%	1	21µM*
N#C/C(=C(/O)c1ccc([N+](=O)[O-])s1)c1nc2ccccc2[nH]1	-5%	?	-40%	-25%	?	?
C[C@H](N)c1nnc(SCC(N)=O)o1	1%	-1%	-9%	1%	39	1%
CN(C)c1ccc(/C=N\NC(=S)SCN2C(=O)C3CCC(C)(C2=O)C3(C)C)cc1 (centres undefined)	7.3µM*	?	0.32µM*	?	2	?
CCCCCCc1cc2cc(C(=O)NC)c(=N)oc2cc1O	?	-12%	10%	-2%	-8	13µM*
COc1ccc(N2CCN(C(=O)c3ccc(CS(=O)c4cccc(C)c4)o3)CC2)cc1 (centres undefined)	?	-22%	2%	7%	-4	5.8µM*
O=C(O)CCSc1nnc(-c2ccncc2)n1-c1ccccc1	-3%	-17%	16%	0%	-11	-2%
COc1cccc(Nc2ncc3nc(-c4ccc(F)cc4)c(=O)n(CCC#N)c3n2)c1	·	·	0%	-10%	·	·
CCOC(=O)c1sc(NC(=O)Nc2ccccc2)cc1C	?	?	5µM*	2.5µM*	?	-1%
O=C(Cc1ccccc1Cl)Nc1nc2ccccc2[nH]1	6%	?	7.1µM*	?	-13	-12%
CC1CCN(C(=O)/C=C/c2ccc(C(C)(C)C)cc2)CC1	18µM*	?	?	-1%	1	2%
